Experimental data from PubChem BioAssay AID1159580 (chemical genetic matrix, 2015).
Out of some 5,500 compounds screened, about 2,000 (36%) were called active. Not shown: some 18% with an inconclusive outcome. Cut-off read from the data, not from the text of the source: active = normalized growth mostly below about 0.91 (no sharp cut-off); inconclusive = no clear call, values can overlap the other calls; inactive = mostly above about 0.92. This is one part of the list.

Assay: chemical genetic growth profiling, strain panel (AID 1159580);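 note: tested at 20 µM; growth read once vehicle control cultures reached saturation at 30 °C; 1 = growth at the plate median or of vehicle wells; lower values mean less growth of the strain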
Conditions: S. cerevisiae deletion strains, growth OD
[1] = locus YAL013W, strain DEP1, stronger effect = lower value
[2] = locus YBR229C, strain ROT2, stronger effect = lower value
[3] = locus YDL101C, strain DUN1, stronger effect = lower value
[4] = locus YDR150W, strain NUM1, stronger effect = lower value
[5] = locus YEL061C, strain CIN8, stronger effect = lower value
[6] = locus YGR078C, strain PAC10, stronger effect = lower value
[7] = locus YHR030C, strain SLT2, stronger effect = lower value
[8] = locus YHR087W, strain rtc3, stronger effect = lower value
[9] = locus YJR043C, strain POL32, stronger effect = lower value
[10] = locus YJR075W, strain HOC1, stronger effect = lower value
[11] = locus YLR039C, strain RIC1, stronger effect = lower value
[12] = locus YLR058C, strain SHM2 (second series), stronger effect = lower value
[13] = locus YLR085C, strain ARP6, stronger effect = lower value
[14] = locus YLR262C, strain YPT6, stronger effect = lower value
[15] = locus YML094W, strain GIM5, stronger effect = lower value
[16] = locus YMR219W, strain ESC1, stronger effect = lower value
[17] = locus YMR263W, strain SAP30, stronger effect = lower value
[18] = locus YNL153C, strain GIM3, stronger effect = lower value
[19] = locus YNL298W, strain CLA4 (second series), stronger effect = lower value
[20] = locus YNL322C, strain KRE1, stronger effect = lower value
[21] = locus YNR030W, strain Alg12, stronger effect = lower value
[22] = locus YPL055C, strain LGE1, stronger effect = lower value
[23] = locus YPL241C, strain CIN2, stronger effect = lower value
[24] = locus YPR135W, strain CTF4, stronger effect = lower value
[25] = locus YAR019C, strain CDC15, stronger effect = lower value
[26] = locus YBL105C, strain PKC1, stronger effect = lower value
[27] = locus YBR135W, strain CKS1, stronger effect = lower value
[28] = locus YBR136W, strain MEC1, stronger effect = lower value
[29] = locus YBR160W, strain CDC28, stronger effect = lower value
[30] = locus YDL017W, strain CDC7, stronger effect = lower value
[31] = locus YDL028C, strain MPS1, stronger effect = lower value
[32] = locus YDL108W, strain KIN28, stronger effect = lower value
[33] = locus YDL132W, strain cdc53, stronger effect = lower value
[34] = locus YDL214C, strain PRR2, stronger effect = lower value
[35] = locus YDR052C, strain DBF4, stronger effect = lower value
[36] = locus YDR054C, strain cdc34, stronger effect = lower value
[37] = locus YDR226W, strain ADK1, stronger effect = lower value
[38] = locus YDR477W, strain SNF1, stronger effect = lower value
[39] = locus YER123W, strain YCK3, stronger effect = lower value
[40] = locus YER133W, strain GLC7, stronger effect = lower value
[41] = locus YFL009W, strain cdc4, stronger effect = lower value
[42] = locus YFR003C, strain YPI1, stronger effect = lower value
[43] = locus YFR019W, strain FAB1, stronger effect = lower value
[44] = locus YFR028C, strain CDC14, stronger effect = lower value
[45] = locus YGR040W, strain KSS1, stronger effect = lower value
[46] = locus YGR052W, strain FMP48, stronger effect = lower value
[47] = locus YGR092W, strain DBF2, stronger effect = lower value
[48] = locus YHR079C, strain IRE1, stronger effect = lower value
[49] = locus YHR082C, strain KSP1, stronger effect = lower value
[50] = locus YHR205W, strain SCH9, stronger effect = lower value
[51] = locus YIL147C, strain SLN1, stronger effect = lower value
[52] = locus YJL095W, strain BCK1, stronger effect = lower value
[53] = locus YJL128C, strain PBS2, stronger effect = lower value
[54] = locus YJL157C, strain FAR1, stronger effect = lower value
[55] = locus YJR016C, strain ILV3, stronger effect = lower value
[56] = locus YJR066W, strain TOR1 (second series), stronger effect = lower value
[57] = locus YJR066W, strain TOR1, stronger effect = lower value
[58] = locus YKL048C, strain ELM1, stronger effect = lower value
[59] = locus YKL067W, strain YNK1, stronger effect = lower value
[60] = locus YKL193C, strain SDS22, stronger effect = lower value
[61] = locus YKL203C, strain TOR2, stronger effect = lower value
[62] = locus YLR113W, strain HOG1, stronger effect = lower value
[63] = locus YLR133W, strain CKI1, stronger effect = lower value
[64] = locus YLR403W, strain SFP1, stronger effect = lower value
[65] = locus YML070W, strain DAK1, stronger effect = lower value
[66] = locus YMR001C, strain CDC5, stronger effect = lower value
[67] = locus YMR205C, strain PFK2 (second series), stronger effect = lower value
[68] = locus YMR277W, strain FCP1, stronger effect = lower value
[69] = locus YNL006W, strain LST8, stronger effect = lower value
[70] = locus YNL020C, strain ARK1, stronger effect = lower value
[71] = locus YNL183C, strain NPR1, stronger effect = lower value
[72] = locus YNL207W, strain RIO2, stronger effect = lower value
[73] = locus YNL222W, strain SSU72, stronger effect = lower value
[74] = locus YNL307C, strain MCK1 (second series), stronger effect = lower value
[75] = locus YOL136C, strain PFK27, stronger effect = lower value
[76] = locus YOR061W, strain CKA2, stronger effect = lower value
[77] = locus YOR119C, strain RIO1, stronger effect = lower value
[78] = locus YOR231W, strain MKK1, stronger effect = lower value
[79] = locus YOR329C, strain SCD5, stronger effect = lower value
[80] = locus YPL031C, strain PHO85, stronger effect = lower value
[81] = locus YPL153C, strain RAD53, stronger effect = lower value
[82] = locus YPL204W, strain HRR25, stronger effect = lower value
[83] = locus YPL209C, strain IPL1, stronger effect = lower value
[84] = locus YPL256C, strain CLN2, stronger effect = lower value
[85] = locus YPR025C, strain CCL1, stronger effect = lower value
[86] = locus YPR106W, strain ISR1, stronger effect = lower value
[87] = locus YPR111W, strain DBF20, stronger effect = lower value
[88] = strain NNK1, stronger effect = lower value
[89] = strain TSCII, stronger effect = lower value

Measured: normalized growth

CC1(C)CC(=O)c2c(S(C)(=O)=O)sc(Br)c2C1
inactive: [1] 0.951 | [2] 1.01 | [3] 0.995 | [4] 0.965 | [5] 0.988 | [6] 1.02 | locus YGR229C, strain SMI1, stronger effect = lower value 0.981 | [7] 0.921 | [8] 1.02 | [9] 1.03 | [10] 1.03 | locus YKL190W, strain CNB1, stronger effect = lower value 0.998 | [11] 0.91 | [12] 1.01 | [13] 0.881 | [14] 0.907 | [15] 0.977 | [16] 0.993 | [17] 0.983 | [18] 1.02 | [19] 0.98 | [20] 1 | [21] 1 | [22] 0.924 | [23] 0.954 | [24] 0.96

N#CCC(=O)c1cccc(CSc2ccccc2Cl)c1
inactive: [25] 0.896 | [26] 0.944 | [27] 0.954 | [28] 0.967 | [29] 0.971 | [30] 0.982 | [31] 0.972 | [3] 0.974 | [32] 0.966 | [33] 0.977 | [35] 0.976 | [36] 0.987 | [37] 0.964 | [41] 0.983 | [42] 0.982 | [44] 0.965 | [47] 1.03 | [50] 0.992 | [51] 0.968 | [53] 1.04 | [55] 0.987 | [58] 0.937 | [60] 0.978 | [64] 1 | [66] 0.976 | [67] 0.812 | [68] 0.973 | [71] 0.584 | [72] 0.966 | [73] 0.961 | [74] 1.04 | [79] 0.969 | [83] 0.966 | [85] 0.972 | [86] 0.996 | [87] 0.968 | [88] 0.971 | [89] 0.973
active: [34] 0.617 | [38] 0.417 | [39] 0.243 | [40] 0.639 | [43] 0.31 | [45] 0.456 | [46] 0.473 | [7] 0.114 | [48] 0.209 | [49] 0.293 | [52] 0.213 | [54] 0.42 | [56] 0.313 | [57] 0.353 | [59] 0.59 | [61] 0.529 | [62] 0.56 | [63] 0.512 | [65] 0.405 | [69] 0.319 | [70] 0.437 | [75] 0.382 | [76] 0.553 | [77] 0.504 | [78] 0.43 | [80] 0.189 | [81] 0.21 | [82] 0.162 | [84] 0.343

CC(O)(CNCc1ccc(Cl)cc1)CSc1ccccc1Cl (stereo not given)
inactive: [25] 0.977 | [26] 0.984 | [27] 0.99 | [28] 0.975 | [29] 0.998 | [30] 0.992 | [31] 0.972 | [3] 0.985 | [32] 0.987 | [33] 0.994 | [34] 0.959 | [35] 1 | [36] 0.988 | [37] 0.98 | [38] 0.952 | [39] 0.862 | [40] 0.952 | [41] 0.99 | locus YFL029C, strain CAK1, stronger effect = lower value 0.962 | [42] 0.986 | [43] 0.9 | [44] 0.985 | [45] 0.927 | [46] 1.08 | [47] 0.796 | [7] 0.938 | [48] 1 | [49] 1.03 | [50] 1.02 | [51] 0.978 | [52] 1.02 | [53] 1 | [54] 0.973 | [55] 0.991 | [56] 0.875 | [57] 0.998 | [58] 0.98 | [59] 0.971 | locus YKL101W, strain HSL1, stronger effect = lower value 0.963 | [60] 0.985 | [61] 0.981 | [62] 1.07 | [63] 0.976 | [64] 0.963 | [65] 0.974 | [66] 0.982 | [67] 0.977 | [68] 0.99 | [69] 0.997 | [70] 0.991 | locus YNL161W, strain CBK1, stronger effect = lower value 0.991 | [71] 1.02 | [72] 0.994 | [73] 0.985 | [74] 0.897 | locus YOL078W, strain AVO1, stronger effect = lower value 0.99 | [75] 0.975 | [76] 0.964 | [77] 0.928 | [78] 1.02 | [79] 0.992 | [80] 0.955 | [81] 0.951 | [82] 0.923 | [83] 0.984 | [84] 1.01 | [85] 0.988 | [86] 1 | [87] 0.998 | [88] 1 | [89] 0.987

O=C(Nc1ccccc1SCc1cccc(C(F)(F)F)c1)c1c(F)cccc1Cl
inactive: [1] 1 | [2] 1.03 | [3] 1 | [4] 1.01 | [5] 1.03 | [6] 1.02 | [7] 1.01 | [8] 0.998 | locus YJL187C, strain SWE1, stronger effect = lower value 1.02 | [9] 0.988 | [10] 0.998 | [11] 1.04 | [12] 1.01 | [13] 0.986 | [14] 0.984 | [15] 1 | [16] 1.02 | [17] 0.991 | [18] 1.02 | [19] 1.04 | [20] 1.02 | [21] 0.984 | locus YOL006C, strain TOP1, stronger effect = lower value 0.963 | [22] 1.02 | [23] 1.01 | [24] 0.942
